Laboratory results reported in ChEMBL document CHEMBL1961873, “Compounds: GSK PKIS; Assays: Nanosyn kinase panel” (2012).
Several values for one entry are separate records, joined by “and”; a condition that tells them apart may be missing. Equal values may be shown once.

Tests used:
[1] = target: T1, Inhibitor of nuclear factor kappa-B kinase subunit epsilon (Homo sapiens) (UniProt Q14164); details: at 1 µM;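 note: reported values are averaged percent inhibition figures against human IKKε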
T1 sequence (whole entry): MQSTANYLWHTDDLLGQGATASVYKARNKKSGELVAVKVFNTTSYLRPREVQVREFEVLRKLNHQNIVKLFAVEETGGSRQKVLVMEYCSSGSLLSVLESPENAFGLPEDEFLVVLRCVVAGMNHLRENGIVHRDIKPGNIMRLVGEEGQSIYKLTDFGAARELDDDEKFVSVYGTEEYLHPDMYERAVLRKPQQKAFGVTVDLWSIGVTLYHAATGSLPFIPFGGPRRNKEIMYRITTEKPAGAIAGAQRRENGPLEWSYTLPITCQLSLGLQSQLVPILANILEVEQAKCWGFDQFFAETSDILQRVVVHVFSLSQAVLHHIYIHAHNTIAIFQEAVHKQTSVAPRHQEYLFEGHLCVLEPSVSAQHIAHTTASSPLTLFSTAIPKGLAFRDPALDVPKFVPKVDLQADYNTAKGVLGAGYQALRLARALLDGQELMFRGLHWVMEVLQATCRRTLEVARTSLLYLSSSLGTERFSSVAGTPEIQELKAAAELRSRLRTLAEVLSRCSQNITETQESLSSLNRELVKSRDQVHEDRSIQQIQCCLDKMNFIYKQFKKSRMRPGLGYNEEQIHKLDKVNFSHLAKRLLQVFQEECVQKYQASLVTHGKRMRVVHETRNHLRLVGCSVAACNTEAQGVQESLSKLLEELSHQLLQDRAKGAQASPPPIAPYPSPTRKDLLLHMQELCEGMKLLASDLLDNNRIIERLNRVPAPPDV

[2] = target: T2, Serine/threonine-protein kinase Nek1 (Homo sapiens) (UniProt Q96PY6); details: at 0.1 µM
T2 sequence (whole entry): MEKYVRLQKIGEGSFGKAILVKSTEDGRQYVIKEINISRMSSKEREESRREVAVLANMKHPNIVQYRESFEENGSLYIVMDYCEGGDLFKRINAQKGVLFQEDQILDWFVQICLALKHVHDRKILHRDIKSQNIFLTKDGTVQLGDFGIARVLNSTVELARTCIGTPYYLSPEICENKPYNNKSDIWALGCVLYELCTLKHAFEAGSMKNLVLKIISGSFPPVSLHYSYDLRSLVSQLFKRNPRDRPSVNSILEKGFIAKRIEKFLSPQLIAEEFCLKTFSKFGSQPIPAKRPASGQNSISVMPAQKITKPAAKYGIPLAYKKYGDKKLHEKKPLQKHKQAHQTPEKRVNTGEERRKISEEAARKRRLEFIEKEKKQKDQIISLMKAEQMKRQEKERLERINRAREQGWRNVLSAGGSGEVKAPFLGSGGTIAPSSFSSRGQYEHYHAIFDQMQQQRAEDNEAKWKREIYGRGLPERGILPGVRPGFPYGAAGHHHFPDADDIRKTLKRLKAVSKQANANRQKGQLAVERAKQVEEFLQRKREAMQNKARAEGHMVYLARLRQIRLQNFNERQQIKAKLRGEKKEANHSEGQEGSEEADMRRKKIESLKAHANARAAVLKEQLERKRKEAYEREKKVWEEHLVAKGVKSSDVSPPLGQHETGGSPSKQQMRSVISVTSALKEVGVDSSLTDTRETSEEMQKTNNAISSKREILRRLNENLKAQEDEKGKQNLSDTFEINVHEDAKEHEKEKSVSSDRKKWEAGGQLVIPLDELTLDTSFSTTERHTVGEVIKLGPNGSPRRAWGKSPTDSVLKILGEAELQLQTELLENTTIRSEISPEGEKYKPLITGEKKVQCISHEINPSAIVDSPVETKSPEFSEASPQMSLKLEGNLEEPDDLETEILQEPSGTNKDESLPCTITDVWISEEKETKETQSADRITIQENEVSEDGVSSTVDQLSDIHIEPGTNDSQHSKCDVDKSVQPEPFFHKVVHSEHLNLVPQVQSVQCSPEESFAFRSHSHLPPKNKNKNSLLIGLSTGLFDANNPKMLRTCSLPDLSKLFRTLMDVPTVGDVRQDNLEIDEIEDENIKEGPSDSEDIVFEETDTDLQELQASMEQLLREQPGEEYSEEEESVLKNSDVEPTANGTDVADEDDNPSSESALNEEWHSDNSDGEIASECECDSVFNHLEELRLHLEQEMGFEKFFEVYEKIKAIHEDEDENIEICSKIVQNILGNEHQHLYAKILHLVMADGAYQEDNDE

[3] = target: T2, Serine/threonine-protein kinase Nek1 (Homo sapiens); details: at 1 µM
[4] = target: T3, Serine/threonine-protein kinase Nek2 (Homo sapiens) (UniProt P51955); details: at 0.1 µM
T3 sequence (whole entry): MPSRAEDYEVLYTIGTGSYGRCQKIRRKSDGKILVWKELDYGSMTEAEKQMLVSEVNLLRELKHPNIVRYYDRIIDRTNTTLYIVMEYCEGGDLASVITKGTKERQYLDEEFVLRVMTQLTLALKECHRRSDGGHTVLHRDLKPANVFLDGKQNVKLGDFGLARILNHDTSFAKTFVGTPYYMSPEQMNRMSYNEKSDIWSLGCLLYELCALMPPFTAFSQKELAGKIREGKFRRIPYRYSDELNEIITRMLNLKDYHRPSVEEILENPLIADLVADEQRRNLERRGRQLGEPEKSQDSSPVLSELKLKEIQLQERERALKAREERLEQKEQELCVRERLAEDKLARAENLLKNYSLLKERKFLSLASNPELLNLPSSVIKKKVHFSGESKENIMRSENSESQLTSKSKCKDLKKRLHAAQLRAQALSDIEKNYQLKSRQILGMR

[5] = target: T3, Serine/threonine-protein kinase Nek2 (Homo sapiens); details: at 1 µM
[6] = target: Serine/threonine-protein kinase Nek6 (Homo sapiens) (UniProt Q9HC98); details: at 0.1 µM
Sequence of Serine/threonine-protein kinase Nek6 (Homo sapiens) (Q9HC98 whole entry): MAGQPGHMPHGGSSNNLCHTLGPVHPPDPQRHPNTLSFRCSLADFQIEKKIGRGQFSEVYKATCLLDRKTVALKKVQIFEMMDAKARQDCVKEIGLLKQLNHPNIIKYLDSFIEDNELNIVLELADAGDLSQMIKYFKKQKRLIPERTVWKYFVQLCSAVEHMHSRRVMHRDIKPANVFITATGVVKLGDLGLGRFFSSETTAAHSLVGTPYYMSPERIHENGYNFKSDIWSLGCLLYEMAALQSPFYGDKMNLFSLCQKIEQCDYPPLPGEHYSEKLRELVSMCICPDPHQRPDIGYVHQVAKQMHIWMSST

[7] = target: Serine/threonine-protein kinase Nek6 (Homo sapiens) (UniProt Q9HC98); details: at 1 µM
[8] = target: Serine/threonine-protein kinase Nek7 (Homo sapiens) (UniProt Q8TDX7); details: at 0.1 µM
Sequence of Serine/threonine-protein kinase Nek7 (Homo sapiens) (Q8TDX7 whole entry, looked up): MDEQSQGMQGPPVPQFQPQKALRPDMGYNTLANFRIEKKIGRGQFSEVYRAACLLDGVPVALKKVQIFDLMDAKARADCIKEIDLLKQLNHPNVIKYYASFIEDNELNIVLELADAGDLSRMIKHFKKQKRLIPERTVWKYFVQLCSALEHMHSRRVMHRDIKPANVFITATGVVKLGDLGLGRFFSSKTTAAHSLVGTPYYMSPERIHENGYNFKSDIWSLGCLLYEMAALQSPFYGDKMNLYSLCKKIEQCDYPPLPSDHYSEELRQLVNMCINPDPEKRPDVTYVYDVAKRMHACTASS

[9] = target: Serine/threonine-protein kinase Nek7 (Homo sapiens) (UniProt Q8TDX7); details: at 1 µM
[10] = target: T4, Serine/threonine-protein kinase Nek9 (Homo sapiens) (UniProt Q8TD19); details: at 0.1 µM;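 note: reported value is the mean percent inhibition of NEK9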
T4 sequence (whole entry): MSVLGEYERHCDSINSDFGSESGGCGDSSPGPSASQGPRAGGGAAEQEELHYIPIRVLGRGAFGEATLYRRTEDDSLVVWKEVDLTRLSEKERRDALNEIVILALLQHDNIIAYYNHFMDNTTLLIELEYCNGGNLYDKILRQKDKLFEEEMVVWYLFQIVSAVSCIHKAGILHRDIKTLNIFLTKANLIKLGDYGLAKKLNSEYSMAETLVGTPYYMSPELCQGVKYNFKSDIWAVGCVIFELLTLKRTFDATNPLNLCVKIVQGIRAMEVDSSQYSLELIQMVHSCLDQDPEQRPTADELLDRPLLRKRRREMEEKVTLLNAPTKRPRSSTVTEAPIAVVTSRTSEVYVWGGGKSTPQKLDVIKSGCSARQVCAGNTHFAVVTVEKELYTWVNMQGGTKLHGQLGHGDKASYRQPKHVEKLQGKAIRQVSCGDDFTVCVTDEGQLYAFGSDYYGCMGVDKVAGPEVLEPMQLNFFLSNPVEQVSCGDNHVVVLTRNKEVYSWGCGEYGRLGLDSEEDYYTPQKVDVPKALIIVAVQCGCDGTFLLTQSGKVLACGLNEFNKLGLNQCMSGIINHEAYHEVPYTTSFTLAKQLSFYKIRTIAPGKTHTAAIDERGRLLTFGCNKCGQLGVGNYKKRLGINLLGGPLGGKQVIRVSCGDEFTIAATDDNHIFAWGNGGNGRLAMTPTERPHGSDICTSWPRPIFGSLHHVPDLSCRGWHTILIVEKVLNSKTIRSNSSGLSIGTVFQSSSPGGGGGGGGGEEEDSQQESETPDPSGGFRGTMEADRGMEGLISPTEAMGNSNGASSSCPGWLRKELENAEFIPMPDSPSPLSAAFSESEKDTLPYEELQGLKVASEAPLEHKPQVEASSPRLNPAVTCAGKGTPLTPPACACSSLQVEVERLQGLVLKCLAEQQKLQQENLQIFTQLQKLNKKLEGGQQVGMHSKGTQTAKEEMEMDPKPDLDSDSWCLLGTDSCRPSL

Nc1ncnc2occ(-c3ccc(NC(=O)Nc4cc(C(F)(F)F)ccc4F)cc3)c12
inhibition [1]: 11.5% and 1.35%
inhibition [2]: 4.57% and -0.38%
inhibition [3]: 34.7% and 18.1%
inhibition [4]: 1.72% and -2.9%
inhibition [5]: -2.44% and -3.79%
inhibition [6]: 2.68% and -0.01%
inhibition [7]: -0.68% and -1.16%
inhibition [8]: 2.87% and -5.06%
inhibition [9]: -8.19% and -5.1%
inhibition [10]: 5.05% and 5.01%
